# Assay results as given in PubChem BioAssay (EPA / NIEHS).
# Results filed as inconclusive are left out. The source made the active and inactive calls. How the source made its calls, unless noted: active means hit-call score of the fitted dose curve at least 0.9, where 1 is the maximum; inactive means score below 0.9.
# How the values were obtained:
# [1] = ATG_M_32_TRANS: Attagene TRANS-FACTORIAL HepG2 Assay for M32 Transcription Factor (Internal Marker) (AID 2282984; active means hit-call score of the fitted dose curve at least 0.9, where 1 is the maximum;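 further: transcript level of a background control reporter unit measured by RT-PCR and capillary electrophoresis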); details: HepG2 Attagene TRANS M32 internal marker reporter
# In short: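 Read-out: fluorescent reporter cDNA fragments resolved by capillary electrophoresis after RT-PCR of total RNA. Transfected HepG2 cells were exposed to chemical for 24 h. Activity scored in the positive direction relative to DMSO.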
# [2] = target: Transcriptional activator Myb (Homo sapiens) (UniProt P10242); test: ATG_Myb_CIS: Attagene CIS-FACTORIAL HepG2 Assay for human Myeloblastosis (Myb) Proto-Oncogene Transcription Factor (AID 2282986); details: HepG2 Attagene CIS-FACTORIAL Myb reporter transcription; actives raise or lower the signal
# Chain of Transcriptional activator Myb (Homo sapiens) (P10242 whole entry, looked up): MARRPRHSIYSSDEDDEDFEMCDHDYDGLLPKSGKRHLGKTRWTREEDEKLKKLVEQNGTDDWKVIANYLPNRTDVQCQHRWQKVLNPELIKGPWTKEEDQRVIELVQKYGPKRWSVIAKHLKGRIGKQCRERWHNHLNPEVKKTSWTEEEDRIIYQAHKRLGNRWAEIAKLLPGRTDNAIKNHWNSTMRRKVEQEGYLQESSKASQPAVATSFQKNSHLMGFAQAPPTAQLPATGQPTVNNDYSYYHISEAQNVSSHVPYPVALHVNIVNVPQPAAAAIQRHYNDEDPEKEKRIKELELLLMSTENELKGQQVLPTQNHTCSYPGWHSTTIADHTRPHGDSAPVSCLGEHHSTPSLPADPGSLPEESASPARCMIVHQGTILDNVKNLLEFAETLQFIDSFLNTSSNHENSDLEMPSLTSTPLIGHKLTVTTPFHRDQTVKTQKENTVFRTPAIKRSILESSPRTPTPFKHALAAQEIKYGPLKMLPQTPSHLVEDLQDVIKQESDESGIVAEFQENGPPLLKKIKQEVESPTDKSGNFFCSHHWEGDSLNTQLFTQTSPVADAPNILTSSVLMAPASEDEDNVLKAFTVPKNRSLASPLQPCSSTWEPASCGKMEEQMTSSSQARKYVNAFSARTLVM
# In short: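 In this HepG2 transient-transfection format, cis-regulated reporter mRNA is quantified 24 h post-dosing by RT-PCR with capillary electrophoresis, fitted bidirectionally to DMSO baseline.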
# [3] = ATG_NFI_CIS: Attagene CIS-FACTORIAL HepG2 Assay for human Nuclear Factor I (NFI) (AID 2282989); details: HepG2 cis-regulatory reporter, NFI response element transcription; actives raise or lower the signal
# In short: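 Cells: human liver HepG2, transiently transfected with promoter-regulated reporter transcription units. Exposure 24 h. Detection: fluorescent RT-PCR products separated by capillary electrophoresis, normalised to DMSO negative control.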
# [4] = target: Myc proto-oncogene protein (Homo sapiens) (UniProt P01106); test: ATG_Myc_CIS: Attagene CIS-FACTORIAL HepG2 Assay for human Myelocytomatosis (Myc) Proto-Oncogene Transcription Factor (AID 2282990); details: HepG2, Attagene cis-reporter transcription factor activity; actives raise or lower the signal
# Chain of Myc proto-oncogene protein (Homo sapiens) (P01106 whole entry, looked up): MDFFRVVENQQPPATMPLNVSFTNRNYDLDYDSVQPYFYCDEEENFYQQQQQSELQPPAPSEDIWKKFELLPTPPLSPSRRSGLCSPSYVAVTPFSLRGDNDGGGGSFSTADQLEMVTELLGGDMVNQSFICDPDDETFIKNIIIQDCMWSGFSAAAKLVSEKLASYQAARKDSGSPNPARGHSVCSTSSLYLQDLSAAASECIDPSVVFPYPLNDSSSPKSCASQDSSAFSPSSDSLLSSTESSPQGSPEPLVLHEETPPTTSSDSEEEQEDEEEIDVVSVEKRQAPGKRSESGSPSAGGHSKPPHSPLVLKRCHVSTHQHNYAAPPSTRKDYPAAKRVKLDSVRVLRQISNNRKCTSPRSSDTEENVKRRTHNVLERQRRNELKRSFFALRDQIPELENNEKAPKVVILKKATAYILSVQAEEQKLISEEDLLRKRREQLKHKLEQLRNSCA
# In short: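 Transiently transfected HepG2 cells bearing cis-promoter reporter units for endogenous transcription factors; 24 h exposure. Reporter mRNA measured by RT-PCR, 6-FAM primer extension, HpaI cut and capillary electrophoresis; bidirectional fit relative to DMSO.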
# [5] = ATG_NRF2_ARE_CIS: Attagene CIS-FACTORIAL HepG2 Assay for human Nuclear Factor Erythroid 2 Related Factor 2 (NFR2) response to Antioxidant Response Elements (ARE) (AID 2282992); details: HepG2 Attagene ARE/NRF2 reporter, transcription factor activity; actives raise or lower the signal
# In short: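 Endogenous transcription factor activity read out as reporter transcript levels (RT-PCR plus capillary electrophoresis, fluorescence) in transiently transfected HepG2 cells. Measured at 24 h after dosing; gain or loss of signal fitted versus DMSO.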
# [6] = ATG_Oct_MLP_CIS: Attagene CIS-FACTORIAL HepG2 Assay for human Octamer-Binding Transcription Factor (Oct) (AID 2282993); details: HepG2 Attagene cis-factorial Oct reporter, mRNA; actives raise or lower the signal
# In short: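 HepG2, transient MRTU transfection, cis promoter elements; 24 h dosing; RT-PCR/CE fluorescence read-out of reporter mRNA; fit both directions vs DMSO.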
# [7] = target: Cellular tumor antigen p53 (Homo sapiens) (UniProt P04637); test: ATG_p53_CIS: Attagene CIS-FACTORIAL HepG2 Assay for human p53 Transcription Factor (AID 2282994); details: HepG2 p53 cis-element reporter, Attagene mRNA; actives raise or lower the signal
# Chain of Cellular tumor antigen p53 (Homo sapiens) (P04637 whole entry, looked up): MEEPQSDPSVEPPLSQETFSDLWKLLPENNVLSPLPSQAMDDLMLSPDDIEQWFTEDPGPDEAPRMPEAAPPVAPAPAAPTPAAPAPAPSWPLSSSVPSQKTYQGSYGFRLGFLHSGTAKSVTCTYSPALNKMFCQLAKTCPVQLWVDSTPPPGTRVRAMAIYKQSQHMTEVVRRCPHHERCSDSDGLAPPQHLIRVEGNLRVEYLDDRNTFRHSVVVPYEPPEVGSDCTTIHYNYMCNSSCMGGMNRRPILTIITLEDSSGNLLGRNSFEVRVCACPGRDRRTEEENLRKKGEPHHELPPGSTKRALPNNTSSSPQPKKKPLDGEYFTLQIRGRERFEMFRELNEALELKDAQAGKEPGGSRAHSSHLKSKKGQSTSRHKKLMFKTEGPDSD
# In short: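 Endogenous p53 activity read in transiently transfected HepG2 from a cis-element-driven reporter transcript after 24 h exposure. RNA reverse-transcribed, PCR-amplified, fluorescently labelled and sized by capillary electrophoresis; gain or loss fitted against DMSO baseline.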
# [8] = target: Hepatocyte nuclear factor 4-alpha (Homo sapiens) (UniProt P41235); test: ATG_HNF4a_TRANS: Attagene TRANS-FACTORIAL HepG2 Assay for human Hepatocyte Nuclear Factor 4 alpha (HNF4a) (AID 2282982; active means hit-call score of the fitted dose curve at least 0.9, where 1 is the maximum); details: HepG2 HNF4a transactivation reporter, mRNA readout
# Chain of Hepatocyte nuclear factor 4-alpha (Homo sapiens) (P41235 whole entry, looked up): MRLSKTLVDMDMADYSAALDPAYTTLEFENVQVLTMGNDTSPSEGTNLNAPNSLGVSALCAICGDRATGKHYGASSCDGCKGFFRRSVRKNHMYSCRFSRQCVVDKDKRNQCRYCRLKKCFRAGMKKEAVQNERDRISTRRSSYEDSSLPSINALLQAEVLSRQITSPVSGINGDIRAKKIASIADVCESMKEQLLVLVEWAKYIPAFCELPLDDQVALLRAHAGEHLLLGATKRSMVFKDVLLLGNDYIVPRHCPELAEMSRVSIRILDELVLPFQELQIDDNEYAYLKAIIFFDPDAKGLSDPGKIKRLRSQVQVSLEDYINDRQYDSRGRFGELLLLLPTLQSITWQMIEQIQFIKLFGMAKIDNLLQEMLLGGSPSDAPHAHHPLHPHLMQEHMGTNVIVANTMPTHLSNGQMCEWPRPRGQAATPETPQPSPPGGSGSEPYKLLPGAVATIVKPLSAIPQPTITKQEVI
# In short: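 Transient MRTU transfection of HepG2, 24 h dosing. Readout: reporter mRNA via RT-PCR + capillary electrophoresis, fluorescence; activity fit upward relative to DMSO control.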
# [9] = ATG_M_06_TRANS: Attagene TRANS-FACTORIAL HepG2 Assay for M06 Transcription Factor (Internal Marker) (AID 2282983; active means hit-call score of the fitted dose curve at least 0.9, where 1 is the maximum); details: HepG2 Attagene TRANS M06 internal marker reporter
# In short: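 Background control endpoint: reporter mRNA from transiently transfected HepG2 after 24 h dosing, detected by RT-PCR with capillary electrophoresis fluorescence. Analysed for gain versus DMSO.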
# [10] = target: Nuclear respiratory factor 1 (Homo sapiens) (UniProt Q16656); test: ATG_NRF1_CIS: Attagene CIS-FACTORIAL HepG2 Assay for human Nuclear Respiratory Factor 1 (NRF1) Orphan Gene (AID 2282987); details: HepG2 NRF1 cis-element reporter, Attagene multiplex; actives raise or lower the signal
# Chain of Nuclear respiratory factor 1 (Homo sapiens) (Q16656 whole entry, looked up): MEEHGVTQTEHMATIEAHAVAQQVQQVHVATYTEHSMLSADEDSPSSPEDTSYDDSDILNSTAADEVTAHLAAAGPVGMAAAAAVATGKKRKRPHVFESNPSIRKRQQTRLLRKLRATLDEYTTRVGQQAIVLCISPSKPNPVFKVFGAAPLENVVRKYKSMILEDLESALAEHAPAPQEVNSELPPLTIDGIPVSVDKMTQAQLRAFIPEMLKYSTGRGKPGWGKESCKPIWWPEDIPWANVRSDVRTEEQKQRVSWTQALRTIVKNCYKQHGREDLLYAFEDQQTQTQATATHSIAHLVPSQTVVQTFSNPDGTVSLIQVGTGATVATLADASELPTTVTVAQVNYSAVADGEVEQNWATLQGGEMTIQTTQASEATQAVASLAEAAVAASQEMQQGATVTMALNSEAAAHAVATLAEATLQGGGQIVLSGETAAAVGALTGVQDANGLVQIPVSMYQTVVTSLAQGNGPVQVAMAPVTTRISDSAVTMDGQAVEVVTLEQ
# In short: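 Using DMSO as baseline, gain- or loss-of-signal was fitted for reporter mRNA levels in HepG2 cells transiently transfected with cis-regulated reporter units. Samples were taken 24 h after dosing and read by RT-PCR with capillary electrophoresis.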
# [11] = target: Nuclear receptor subfamily 4 group A member 2 (Homo sapiens) (UniProt P43354); test: ATG_NURR1_TRANS: Attagene TRANS-FACTORIAL HepG2 Assay for human Nuclear Receptor Related Protein 1 (NURR1) (AID 2282985; active means hit-call score of the fitted dose curve at least 0.9, where 1 is the maximum); details: HepG2 Attagene TRANS reporter, mRNA readout
# Chain of Nuclear receptor subfamily 4 group A member 2 (Homo sapiens) (P43354 whole entry, looked up, the tested form may be a part): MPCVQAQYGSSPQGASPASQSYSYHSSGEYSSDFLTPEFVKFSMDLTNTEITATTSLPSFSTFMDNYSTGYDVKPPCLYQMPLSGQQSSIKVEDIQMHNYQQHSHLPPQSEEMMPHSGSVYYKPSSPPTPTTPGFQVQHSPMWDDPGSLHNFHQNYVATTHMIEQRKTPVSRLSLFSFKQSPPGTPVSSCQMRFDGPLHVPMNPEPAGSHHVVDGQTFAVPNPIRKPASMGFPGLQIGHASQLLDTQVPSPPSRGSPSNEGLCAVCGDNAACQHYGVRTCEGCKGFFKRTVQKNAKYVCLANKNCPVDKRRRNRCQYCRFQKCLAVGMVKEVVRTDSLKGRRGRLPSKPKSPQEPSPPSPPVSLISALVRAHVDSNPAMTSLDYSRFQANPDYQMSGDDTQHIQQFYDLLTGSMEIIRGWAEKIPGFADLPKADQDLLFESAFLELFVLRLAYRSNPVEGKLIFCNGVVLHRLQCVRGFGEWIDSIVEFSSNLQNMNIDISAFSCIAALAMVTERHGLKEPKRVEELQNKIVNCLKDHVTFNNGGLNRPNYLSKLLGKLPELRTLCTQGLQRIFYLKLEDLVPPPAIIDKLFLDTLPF
# In short: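 Read-out: reporter mRNA induction by RT-PCR plus capillary electrophoresis with fluorescence detection, after 24 h dosing of transfected HepG2 cells. Exogenous NR-Gal4 chimera activity drives GAL4-UAS reporter; activity fitted upward versus DMSO.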
# [12] = ATG_NF_kB_CIS: Attagene CIS-FACTORIAL HepG2 Assay for human Nuclear Factor Kappa B (NF-kB) (AID 2282991); details: HepG2 Attagene cis-factorial NF-kB reporter mRNA; actives raise or lower the signal
# In short: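 Endpoint from a 52-component multiplexed HepG2 reporter panel: cis-regulated transcription units transiently transfected, 24 h dosing, reporter mRNA quantified by RT-PCR and capillary electrophoresis, scored as increase or decrease against DMSO.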
# [13] = BSK_3C_TissueFactor: BioMAP Diversity Plus: 3C Assay for Tissue Factor Biomarker Activity (AID 2282997); details: BioMAP 3C HUVEC, tissue factor biomarker readout; actives raise or lower the signal
# In short: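 After a 24 h chemical exposure of primary human umbilical vein endothelial cells, Tissue Factor levels were quantified by ELISA.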
# [14] = BSK_3C_uPAR: BioMAP Diversity Plus: 3C Assay for Urokinase-type plasminogen activator receptor (uPAR) Biomarker Activity (AID 2282998); details: BioMAP 3C HUVEC, uPAR biomarker ELISA; actives raise or lower the signal
# In short: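 A multiplexed primary-cell system built on human umbilical vein endothelium was used, with chemical present for 24 h before reading. Cell-surface uPAR was detected by ELISA; signal change in either direction counted against DMSO.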
# [15] = BSK_3C_VCAM1: BioMAP Diversity Plus: 3C Assay for Vascular cell adhesion molecule 1 (VCAM1) Biomarker Activity (AID 2282999); details: BioMAP 3C HUVEC, VCAM1 ELISA, cytokine-stimulated; actives raise or lower the signal
# In short: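 HUVEC primary cells, 24 h compound exposure; VCAM-1 by ELISA; gain/loss of signal fitted bidirectionally vs DMSO baseline.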
smiles,measurement,setting,value
O=C(O)c1ccco1,outcome,[1],inactive
same,outcome,[2],inactive
same,outcome,[3],inactive
same,outcome,[4],inactive
same,outcome,[5],inactive
same,outcome,[6],inactive
same,outcome,[7],inactive
[O-]/[N+](=N\O)c1ccccc1,outcome,[8],inactive
same,outcome,[9],inactive
same,outcome,[1],inactive
same,outcome,[10],inactive
same,outcome,[3],inactive
same,outcome,[4],inactive
same,AC50,[5],17.3 µM (active)
same,outcome,[6],inactive
same,outcome,[7],inactive
CC/C=C\CCCCO,outcome,[8],inactive
same,outcome,[1],inactive
same,outcome,[11],inactive
same,outcome,[10],inactive
same,outcome,[3],inactive
same,outcome,[4],inactive
same,outcome,[12],inactive
same,outcome,[5],inactive
same,outcome,[6],inactive
same,outcome,[7],inactive
CCCCCCCCCCCCOC(C)=O,outcome,[9],inactive
same,outcome,[1],inactive
same,outcome,[11],inactive
same,outcome,[10],inactive
same,outcome,[4],inactive
same,outcome,[12],inactive
same,outcome,[5],inactive
same,outcome,[6],inactive
C=C(C)C(=O)OCCN(C)C,outcome,[8],inactive
same,outcome,[11],inactive
same,outcome,[2],inactive
same,outcome,[10],inactive
same,outcome,[3],inactive
same,outcome,[4],inactive
same,outcome,[5],inactive
same,outcome,[7],inactive
O=C(O)C(F)(F)C(F)(F)C(F)(F)C(F)(F)C(F)(F)C(F)(F)C(F)(F)C(F)F,outcome,[13],inactive
same,outcome,[14],inactive
same,outcome,[15],inactive
CCCC1CCOC(C)S1 (configuration not stated),outcome,[1],inactive
same,outcome,[2],inactive
same,outcome,[10],inactive
same,outcome,[3],inactive
same,outcome,[4],inactive
same,outcome,[12],inactive
same,outcome,[5],inactive
same,outcome,[6],inactive
C=CCOC(=O)/C=C\C(=O)OCC=C,outcome,[8],inactive
same,outcome,[1],inactive
same,outcome,[11],inactive
same,outcome,[2],inactive
same,outcome,[3],inactive
same,outcome,[4],inactive
same,AC50,[12],15.8 µM (active)
same,AC50,[5],6.75 µM (active)
same,outcome,[6],inactive
same,AC50,[7],156 µM (active)
CCCCCCCC1CCCC1=O (configuration not stated),outcome,[9],inactive
same,outcome,[11],inactive
same,outcome,[2],inactive
same,outcome,[10],inactive
same,outcome,[3],inactive
same,outcome,[4],inactive
same,outcome,[5],inactive
same,outcome,[6],inactive
same,outcome,[7],inactive
same,AC50,[13],33 µM (active)
same,AC50,[14],34.5 µM (active)
same,AC50,[15],35.8 µM (active)
CCC(CC)CO,outcome,[8],inactive
same,outcome,[1],inactive
same,outcome,[2],inactive
same,outcome,[10],inactive
same,outcome,[3],inactive
same,outcome,[4],inactive
same,outcome,[12],inactive
same,outcome,[5],inactive
same,outcome,[6],inactive
c1ccc(Sc2ccccc2)cc1,outcome,[9],inactive
same,outcome,[11],inactive
same,outcome,[10],inactive
same,outcome,[3],inactive
same,outcome,[4],inactive
same,outcome,[12],inactive
same,outcome,[5],inactive
same,AC50,[13],33 µM (active)
same,AC50,[14],32 µM (active)
same,AC50,[15],39.1 µM (active)
C=C(F)C(=O)OC(C(F)(F)F)C(F)(F)F,outcome,[13],inactive
same,outcome,[14],inactive
same,outcome,[15],inactive
CCCCC/C=C\C=C\C(=O)OCC,outcome,[8],inactive
same,outcome,[9],inactive
same,outcome,[1],inactive
same,AC50,[2],103 µM (active)
same,AC50,[10],50.4 µM (active)
same,AC50,[3],40 µM (active)
same,outcome,[4],inactive
same,outcome,[5],inactive
same,outcome,[6],inactive
same,AC50,[7],156 µM (active)
C=CC(C)CCCC(C)(C)O (configuration not stated),outcome,[8],inactive
same,outcome,[9],inactive
same,outcome,[2],inactive
same,outcome,[10],inactive
same,outcome,[3],inactive
same,outcome,[4],inactive
same,outcome,[12],inactive
same,outcome,[5],inactive
same,outcome,[6],inactive
same,outcome,[7],inactive
CCCCCCCCCC(=O)OCC,outcome,[9],inactive
same,outcome,[11],inactive
same,outcome,[2],inactive
same,outcome,[10],inactive
same,outcome,[3],inactive
same,outcome,[4],inactive
same,outcome,[5],inactive
same,outcome,[7],inactive
same,AC50,[13],28.7 µM (active)
same,AC50,[14],29.1 µM (active)
same,AC50,[15],32.5 µM (active)
CCCC1CCC(=O)CC1,outcome,[9],inactive
same,outcome,[1],inactive
same,outcome,[11],inactive
same,outcome,[2],inactive
same,outcome,[10],inactive
same,outcome,[3],inactive
same,outcome,[4],inactive
same,outcome,[5],inactive
same,outcome,[6],inactive
CCCCCCCCCCCCS,outcome,[2],inactive
same,outcome,[10],inactive
same,outcome,[3],inactive
same,outcome,[4],inactive
same,AC50,[5],26.4 µM (active)
same,outcome,[6],inactive
same,outcome,[7],inactive
same,AC50,[13],30.7 µM (active)
same,AC50,[14],26.4 µM (active)
same,AC50,[15],20 µM (active)
